Reference: PubChem BioAssay AID720504 (National Center for Advancing Translational Sciences (NCATS), 2013)
Out of some 360,000 compounds screened, about 10,000 (2.8%) were called active. About 4% were inconclusive and are not listed. The full list was thinned out, with actives kept by preference. Unmarked numbers belong to inactive results. Calls follow the shape of the dose curve; as a rule, active = well fitted inhibition curve with a large enough effect; inconclusive = small, poorly fitted or top-dose-only effect; inactive = flat fitted curve, though single readings scatter.

The compounds below were run against Serine/threonine-protein kinase PLK1 (Homo sapiens) (UniProt P53350) (assay: qHTS for Inhibitors of PLK1-PDB (polo-like kinase 1 - polo-box domain): Primary Screen). Conditions: Plk1 PBD binding of FITC phosphopeptide, fluorescence polarization.
Serine/threonine-protein kinase PLK1 (Homo sapiens), sequence (P53350 whole entry, looked up, the tested form may be a part): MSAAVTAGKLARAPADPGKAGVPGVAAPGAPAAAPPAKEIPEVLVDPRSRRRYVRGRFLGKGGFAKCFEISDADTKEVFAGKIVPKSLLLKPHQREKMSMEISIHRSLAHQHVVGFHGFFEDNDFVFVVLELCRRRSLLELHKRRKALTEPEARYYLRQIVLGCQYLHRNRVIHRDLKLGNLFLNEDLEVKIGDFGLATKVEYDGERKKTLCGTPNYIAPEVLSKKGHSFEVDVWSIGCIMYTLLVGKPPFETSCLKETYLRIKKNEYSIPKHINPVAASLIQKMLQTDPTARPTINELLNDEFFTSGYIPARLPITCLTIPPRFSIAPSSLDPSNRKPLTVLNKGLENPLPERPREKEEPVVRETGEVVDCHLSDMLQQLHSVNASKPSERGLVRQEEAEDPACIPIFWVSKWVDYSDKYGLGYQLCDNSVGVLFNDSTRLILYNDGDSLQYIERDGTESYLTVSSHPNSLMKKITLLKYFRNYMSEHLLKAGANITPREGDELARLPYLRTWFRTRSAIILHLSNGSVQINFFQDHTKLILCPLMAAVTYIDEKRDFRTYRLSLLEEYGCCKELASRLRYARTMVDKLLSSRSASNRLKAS
% is scaled to controls: 0 for no effect and ±100 for the full control effect; potency is read from the fitted curve at half-maximal effect.
Also: nearly all actives have a fitted effect of over 65% in size.
For max response, negative = inhibition in this document: series mostly up to about 57 µM.

SMILES	max response, negative = inhibition [%]	Potency
COc1ccc(C(O)c2nc(-c3ccc4c(c3)OCO4)cs2)cc1 (stereo not drawn)	6.53	–
Cc1cc(C)c2nc(-c3cccnc3)cc(C(=O)Nc3ccc(S(=O)(=O)Nc4onc(C)c4C)cc3)c2c1	–	42.3 µM (active)
COc1ccc(NC(=O)Cn2ncn3c(cc4ccccc43)c2=O)c(OC)c1OC	-11.6	–
Cc1ccc(S(=O)(=O)N2[C@@H](c3ccccc3F)C(C(=O)O)=CC[C@H]2c2ccc(Cl)cc2)cc1	-15.9	–
Cc1cc(C(=O)OCC(=O)Nc2nnc(C(C)C)s2)c2ccccc2n1	-7.1	–
O=C(Cc1ccc(-c2ccccc2)cc1)NC(c1ccccc1)c1ccccc1	–	21.2 µM (active)
COC(=O)c1c(NC(=O)C2CC(C)=C(C)CC2C(=O)O)sc2c1CCCCC2 (stereo not drawn)	-20.4	–
CC(C)C1CCN(C(=O)C2CCC(=O)N(C3CCCCCC3)C2)CC1 (stereo not drawn)	0.565	–
COc1ccc(C(=O)C2CCCN(C(=O)c3ccc(OC)o3)C2)c(C)c1 (stereo not drawn)	-27.3	–
CC(O)c1nc2ccccc2n1Cc1ccc([N+](=O)[O-])cc1 (stereo not drawn)	-2.98	–
COc1ccccc1-c1cc2nc(NCc3cccc(Cl)c3)ccn2n1	-9.83	–
c1ccc(C(=NNc2nc3ccccc3s2)c2ccccn2)cc1	-7.03	–
CCOC(=O)C1CCCN(C(=O)c2ccc(C)c(F)c2)CC1 (stereo not drawn)	-7.52	–
Cc1ccc(-n2nc(-c3ccco3)cc2C(=O)NCc2cccnc2)cc1	–	9.47 µM (active)
COc1ccc(CCNC(=O)Cn2c(=O)n(CC3CCCO3)c(=O)c3ccccc32)cc1OC (stereo not drawn)	-13.3	–
Nc1nc2c(ncn2[C@@H]2O[C@H](CNS(=O)(=O)N3CCc4ccccc4C3)[C@@H](O)[C@H]2O)c(=O)[nH]1	-3.21	–
CCOc1cc(/C=N/n2cnnc2)c(Br)cc1O	-5.37	–
COc1cc(C=O)ccc1Oc1nnnn1-c1ccccc1	-3.25	–
COc1cc(C(=O)NCc2ccncc2)cc(Br)c1OCc1ccccc1	-15.6	–
CCc1nnc(NC(=O)C2CC(=O)N(c3ccc4c(c3)OCCO4)C2)s1 (stereo not drawn)	–	13.4 µM (active)
O[C@@H]1C[C@H](c2ccccc2)N(Cc2cccs2)C[C@H]1n1cc(C2CC2)nn1	-0.363	–
O=S(=O)(c1ccc(F)cc1)N1CCN(C(=S)NCc2ccco2)CC1	-10.7	–
O=C(CN1C(=O)/C(=C\c2ccccc2F)SC1=S)Nc1nc2ccccc2s1	-28.6	–
